# According to PMC8384837, “Expanding the binding specificity for RNA recognition by a PUF domain”:
# What was measured:
# Assay in all cases: yeast three-hybrid, YBZ-1, SC-Leu-His + 0.5 mM 3-AT, 4 days
# Conditions in all cases: tags: N-Gal4 AD-HA kept; label: inside an RPR1-promoter hybrid RNA with tandem MS2 sites; ssRNA
# [1] = molecular target: PUM1 PUF domain R1-RWS (Homo sapiens, UniProt Q14671 828-1176, S863R;R864W;Q867S)
# Summary of the method: (§1)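 The interaction score is the log change in variant frequency from input to selection. Scores were computed in log2 with a pseudocount of 1 for absent variants, using Illumina sequencing of PCR-amplified repeat regions. The input came from four days on SC-Leu and the selection from four days on SC-Leu-His + 0.5 mM 3-AT. The cells were strain YBZ-1 (LexA–MS2 coat fusion, HIS3 reporter) co-expressing Pumilio-1 PUF domain libraries and matching RNA elements from a centromeric plasmid.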
# [2] = molecular target: PUM1 PUF domain R1-MGR (Homo sapiens, UniProt Q14671 828-1176, S863M;R864G;Q867R)
# Summary of the method: as §1
# [3] = molecular target: PUM1 PUF domain R1-RGT (Homo sapiens, UniProt Q14671 828-1176, S863R;R864G;Q867T)
# Summary of the method: as §1
# [4] = molecular target: PUM1 PUF domain R7-RGY (Homo sapiens, UniProt Q14671 828-1176, S1079R;N1080G;E1083Y)
# Summary of the method: as §1
# [5] = molecular target: PUM1 PUF domain R3-LSV (Homo sapiens, UniProt Q14671 828-1176, C935L;R936S;Q939V)
# Summary of the method: as §1
# [6] = molecular target: PUM1 PUF domain R3-LWN (Homo sapiens, UniProt Q14671 828-1176, C935L;R936W;Q939N)
# Summary of the method: as §1
# [7] = molecular target: PUM1 PUF domain R8-AWK (Homo sapiens, UniProt Q14671 828-1176, N1122A;Y1123W;Q1126K)
# Summary of the method: as §1
# [8] = molecular target: PUM1 PUF domain R5-SVG (Homo sapiens, UniProt Q14671 828-1176, C1007S;R1008V;Q1011G)
# Summary of the method: as §1
# [9] = molecular target: T1, PUM1 PUF domain R6-GYQ (Homo sapiens, UniProt Q14671 828-1176, N1043G)
# T1 sequence: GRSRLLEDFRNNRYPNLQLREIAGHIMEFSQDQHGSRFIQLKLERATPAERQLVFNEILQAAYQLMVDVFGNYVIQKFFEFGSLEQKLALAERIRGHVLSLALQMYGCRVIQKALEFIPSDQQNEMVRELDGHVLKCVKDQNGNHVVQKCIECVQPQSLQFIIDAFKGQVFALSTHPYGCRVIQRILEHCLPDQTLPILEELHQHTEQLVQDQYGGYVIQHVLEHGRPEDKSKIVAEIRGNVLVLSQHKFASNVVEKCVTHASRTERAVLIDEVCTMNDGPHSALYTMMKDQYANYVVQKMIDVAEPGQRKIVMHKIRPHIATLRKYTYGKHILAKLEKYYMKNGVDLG
# Summary of the method: as §1
# [10] = molecular target: PUM1 PUF domain R5-RGG (Homo sapiens, UniProt Q14671 828-1176, C1007R;R1008G;Q1011G)
# Summary of the method: as §1
# Chain of PUM1 PUF domain R1-RWS (Q14671 828-1176 S863R/R864W/Q867S): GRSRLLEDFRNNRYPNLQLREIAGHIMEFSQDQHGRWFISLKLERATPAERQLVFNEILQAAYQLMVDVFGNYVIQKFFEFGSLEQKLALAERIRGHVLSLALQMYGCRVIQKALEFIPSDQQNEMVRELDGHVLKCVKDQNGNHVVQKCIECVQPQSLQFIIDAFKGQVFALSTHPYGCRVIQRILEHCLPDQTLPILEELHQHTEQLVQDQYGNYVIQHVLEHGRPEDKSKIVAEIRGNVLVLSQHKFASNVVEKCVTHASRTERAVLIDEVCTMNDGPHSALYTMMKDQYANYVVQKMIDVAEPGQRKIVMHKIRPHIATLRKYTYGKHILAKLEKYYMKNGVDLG
# Chain of PUM1 PUF domain R1-RGT (Q14671 828-1176 S863R/R864G/Q867T): as the sequence (Q14671 828-1176 S863R/R864W/Q867S) above, with W37G, S40T counted along it
sequence,measurement,setting,value
GGCUAGAACUAGUGGAUCCCCCGGCGCCCGGCGGCUCGAGCCCGGGUAAGUGUAAAUUGUCUGCAUGCCGCCGGGCGCCAUGCCUGCAGGUCGACUCUAGAAAACAUG,binding signal,[1],3.86 log2 enrichment (interaction score)
same,binding signal,[2],2.75 log2 enrichment (interaction score)
same,binding signal,[3],4.56 log2 enrichment (interaction score)
GGCUAGAACUAGUGGAUCCCCCGGCGCCCGGCGGCUCGAGCCCGGGUAAGUGUAAAUCGUCUGCAUGCCGCCGGGCGCCAUGCCUGCAGGUCGACUCUAGAAAACAUG,binding signal,[1],2.83 log2 enrichment (interaction score)
same,binding signal,[2],1.49 log2 enrichment (interaction score)
same,binding signal,[3],5.04 log2 enrichment (interaction score)
GGCUAGAACUAGUGGAUCCCCCGGCGCCCGGCGGCUCGAGCCCGGGUAAGUUUAAAUAGUCUGCAUGCCGCCGGGCGCCAUGCCUGCAGGUCGACUCUAGAAAACAUG,binding signal,[4],2.43 log2 enrichment (interaction score)
GGCUAGAACUAGUGGAUCCCCCGGCGCCCGGCGGCUCGAGCCCGGGUAAGUGUAAUUAGUCUGCAUGCCGCCGGGCGCCAUGCCUGCAGGUCGACUCUAGAAAACAUG,binding signal,[5],2.26 log2 enrichment (interaction score)
same,binding signal,[6],4 log2 enrichment (interaction score)
GGCUAGAACUAGUGGAUCCCCCGGCGCCCGGCGGCUCGAGCCCGGGUAAGUGUAAGUAGUCUGCAUGCCGCCGGGCGCCAUGCCUGCAGGUCGACUCUAGAAAACAUG,binding signal,[5],3.37 log2 enrichment (interaction score)
GGCUAGAACUAGUGGAUCCCCCGGCGCCCGGCGGCUCGAGCCCGGGUAAGCGUAAAUAGUCUGCAUGCCGCCGGGCGCCAUGCCUGCAGGUCGACUCUAGAAAACAUG,binding signal,[7],4.69 log2 enrichment (interaction score)
GGCUAGAACUAGUGGAUCCCCCGGCGCCCGGCGGCUCGAGCCCGGGUAAGUGUGAAUAGUCUGCAUGCCGCCGGGCGCCAUGCCUGCAGGUCGACUCUAGAAAACAUG,binding signal,[8],2.82 log2 enrichment (interaction score)
GGCUAGAACUAGUGGAUCCCCCGGCGCCCGGCGGCUCGAGCCCGGGUAAGUGUAAAUGGUCUGCAUGCCGCCGGGCGCCAUGCCUGCAGGUCGACUCUAGAAAACAUG,binding signal,[1],1.65 log2 enrichment (interaction score)
same,binding signal,[3],1.3 log2 enrichment (interaction score)
GGCUAGAACUAGUGGAUCCCCCGGCGCCCGGCGGCUCGAGCCCGGGUAAGUGUAAAUAGUCUGCAUGCCGCCGGGCGCCAUGCCUGCAGGUCGACUCUAGAAAACAUG,binding signal,[7],5.21 log2 enrichment (interaction score)
same,binding signal,[9],3.62 log2 enrichment (interaction score)
GGCUAGAACUAGUGGAUCCCCCGGCGCCCGGCGGCUCGAGCCCGGGUAAGUGUUAAUAGUCUGCAUGCCGCCGGGCGCCAUGCCUGCAGGUCGACUCUAGAAAACAUG,binding signal,[10],2.55 log2 enrichment (interaction score)
GGCUAGAACUAGUGGAUCCCCCGGCGCCCGGCGGCUCGAGCCCGGGUAAGUGUCAAUAGUCUGCAUGCCGCCGGGCGCCAUGCCUGCAGGUCGACUCUAGAAAACAUG,binding signal,[10],2.8 log2 enrichment (interaction score)
